Assay results: PubChem BioAssay AID651789 (National Center for Advancing Translational Sciences (NCATS), 2012)
Inconclusive results are not listed. Active and inactive are the calls of the source. Calls follow the shape of the dose curve; as a rule, active = well fitted inhibition curve with a large enough effect; inconclusive = small, poorly fitted or top-dose-only effect; inactive = no such curve, though single readings can be large or run the other way.

Test: Acumen qHTS Assay for Inhibitors of the mTORC1 Signaling Pathway in WT MEF Cells: Hit Validation; also: nearly all actives have a fitted effect of over 60% in size;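 as to activity change, negative = inhibition: phospho-rpS6 Ser235/236 immunofluorescence normalised to propidium iodide cell stain; percent of cells above a cutoff set by 7.5 nM rapamycin treated wells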
Settings: Acumen imaging; series mostly up to 37.3 µM; activity change, negative = inhibition: at the top concentration
Procedure, shortened: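 Read-out is immunofluorescent phospho-rpS6 (Ser235/236) normalised to PI-stained cell number, reported as % active cells using a 7.5 nM rapamycin threshold. Cells: WT or Tsc2-/-, p53-/- MEFs, compound-exposed 24 h at 37C; PI count also tracks viability.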
Potency is read from the fitted curve at half-maximal effect.

Row | Compound | Potency | activity change, negative = inhibition
1 | CCCC(=O)OC1=CN(Cc2ccccc2)S(=O)(=O)c2ccccc21 | 3.69 µM (active) | –
2 | Cc1ccc(NC(=O)CSc2ccc(-c3ccccn3)nn2)cc1F | – | -2.29% (inactive)
3 | COc1ccc(OCC(O)Cn2c(=N)n(CCN3CCCCC3)c3ccccc32)cc1 (stereo not given) | – | -15.9% (inactive)
4 | COc1ccc(-c2ccc(CCC(=O)O)n2-c2ccccc2O)cc1 | – | -0.763% (inactive)
5 | O=C(COc1ccc(F)cc1)Nc1ccc(Cl)c(-c2nc3ccccc3[nH]2)c1 | – | 8.46% (inactive)
6 | CCOC(=O)c1cnc2ccc(OCC)cc2c1NCCc1ccc(OC)c(OC)c1 | – | -5.38% (inactive)
7 | COc1cc(OC)cc(C(=O)NCCc2csc(-c3cccc(C)c3)n2)c1 | – | -2.29% (inactive)
8 | COc1ccc2c(c1)CC(C(=O)Nc1cc(Cl)ccc1C)CO2 (stereo not given) | – | 6.87% (inactive)
9 | CCN(CC)CCNC(=O)c1ccc(Cn2c(=O)c3cccn3c3cccnc32)cc1 | – | -9.16% (inactive)
10 | CC(C)N(C(=O)Cn1cc(S(=O)(=O)Cc2ccc(Cl)cc2)c2ccccc21)C(C)C | – | -3.05% (inactive)
11 | Cc1ccc(S(=O)(=O)c2nc(-c3ccco3)oc2SC(C)c2ccccc2)cc1 (stereo not given) | – | 2.14% (inactive)
12 | CCOC(=O)c1ccc(N2C(=O)c3n[nH]c(C)c3C2c2cccc(Br)c2)cc1 (stereo not given) | – | -26.9% (inactive)
13 | CCOC(=O)c1c(NC(=O)c2cc(CC)on2)sc(C(C)=O)c1C | – | 13.1% (inactive)
14 | CCCCN(C)CCNC(=O)c1cc2c(=O)n(C)c3ccccc3c2n1C | – | 16.9% (inactive)
15 | CN(CCCNC(=O)c1cc2c(Cl)nc3ccccc3c2s1)Cc1ccccc1 | – | -20.5% (inactive)
16 | CCc1ccc(OCC(=O)N(Cc2ccc(C)cc2)Cc2ccco2)cc1 | – | 24% (inactive)
17 | O=C(Nc1ccccc1)N(Cc1cccc(Cl)c1)c1ccccn1 | – | 20.6% (inactive)
18 | COc1ccccc1CNC(=O)CCCn1c(=O)c2cccn2c2ccccc21 | – | 3.82% (inactive)
19 | COc1ccc(N(C)C(=O)c2cc(S(=O)(=O)N3CCc4ccccc43)cn2C)c(OC)c1 | – | 31.5% (inactive)
20 | Cc1cccc(Nc2ncc(NC(=O)c3cccc(F)c3)c(Nc3cccc(C)c3)n2)c1 | 5.85 µM (active) | –

Row | Compound | Potency | activity change, negative = inhibition
21 | Cc1ccc2nc(/C(C#N)=C/c3ccc(-c4ccc(F)cc4F)o3)[nH]c2c1 | 4.14 µM (active) | –
22 | CC(C)S(=O)(=O)c1oc(-c2cccs2)nc1S(=O)(=O)c1ccc(F)cc1 | 0.826 µM (active) | –
23 | COc1ccc(N(Cc2ccccc2)C(=O)c2nc(S(C)(=O)=O)ncc2Cl)cc1 | 2.07 µM (active) | –
24 | O=C(Nc1ccc(-c2cc(C(F)(F)F)nn2-c2ccccc2)cc1)c1cccc(F)c1 | – | -23.2% (inactive)
25 | O=C(NCCSc1c(-c2ccc(F)cc2)[nH]c2ccccc12)c1ccc(S(=O)(=O)N2CCOCC2)cc1 | – | 3.45% (inactive)
26 | COc1cc(CNc2ccc3c(c2)ncn3C(C)C)cc(OC)c1OC | – | -27% (inactive)
27 | CCCCCn1c(=N)n(CC(O)COc2cccc(C)c2)c2ccccc21 (stereo not given) | 4.14 µM (active) | –
28 | NC(=O)c1ccccc1NC(=O)c1ccc(-c2ccc(Br)cc2)o1 | – | -20.5% (inactive)
29 | CCCc1oc2ccc(NS(=O)(=O)c3ccc(OC)cc3)cc2c1C(=O)OCC | 0.585 µM (active) | –
30 | COc1ccc(NC(=O)CSc2nc3ccccc3n2Cc2cccc(OC)c2)cc1 | – | -26.4% (inactive)
31 | CCOC(=O)c1ccc(N2C(=O)c3n[nH]c(-c4ccco4)c3C2c2ccc(OCC)cc2)cc1 (stereo not given) | – | 2.03% (inactive)
32 | Cc1nn(CCCC(=O)NCc2cccc(Cl)c2)c(=O)c2c1sc1ccccc12 | – | 8.4% (inactive)
33 | Cc1ccccc1NC(=O)c1sc2nc3c(cc2c1N)CCCC3 | – | -24.6% (inactive)
34 | COc1ccccc1C(=O)Nc1ccc2nc(N3CCC(C)CC3)cc(C)c2c1 | – | -30% (inactive)
35 | CCS(=O)(=O)c1ncc(Cl)c(C(=O)N(Cc2ccccc2)Cc2ccco2)n1 | 3.29 µM (active) | –
36 | CC(C)S(=O)(=O)c1oc(-c2ccc(F)cc2)nc1S(=O)(=O)c1ccc(F)cc1 | 0.521 µM (active) | –
37 | COc1ccc(-c2nc(C)c(CCNC(=O)c3ccccc3Br)s2)cc1OC | – | 24.3% (inactive)
38 | CCCC1=Nc2cc(C(=O)NC3CCCC3)ccc2Sc2ccc(C)cc21 | 0.736 µM (active) | –
39 | COc1cccc(-c2nc(SCC(=O)NCC3CCCO3)c(-c3ccc(F)cc3)[nH]2)c1 (stereo not given) | – | 12.2% (inactive)
40 | CCOc1ccc(S(=O)(=O)N(C(=O)c2ccncc2)c2ccc3oc(C)c(C(=O)OC)c3c2)cc1 | 14.7 µM (active) | –
